Test results reported in PubChem BioAssay AID1159580 (chemical genetic matrix, 2015).
Where “and” joins values, the source holds several entries; their conditions need not be identical. Identical values can stand only once. The whole screen tested about 5,500 compounds, of which about 2,000 (36%) were called active. Not shown: some 18% with an inconclusive outcome. Cut-off read from the data, not from the text of the source: active = normalized growth mostly below about 0.91 (no sharp cut-off); inconclusive = no clear call, values can overlap the other calls; inactive = mostly above about 0.92. Some of the results follow.

Experiment: chemical genetic growth profiling, strain panel (AID 1159580);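 note: tested at 20 µM; growth read once vehicle control cultures reached saturation at 30 °C; 1 = growth at the plate median or of vehicle wells; lower values mean less growth of the strain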
Conditions: S. cerevisiae deletion strains, growth OD

Measured: normalized growth

NC(C(=O)O)C(O)C(=O)O (stereo not drawn)
inactive: locus YAL013W, strain DEP1, stronger effect = lower value 1.04 | locus YAL021C, strain ccr4, stronger effect = lower value 0.941 | locus YAL026C, strain drs2, stronger effect = lower value 0.998 | locus YAL030W, strain snc1, stronger effect = lower value 0.98 | locus YBL061C, strain skt5, stronger effect = lower value 0.996 | locus YBR009C, strain hhf1, stronger effect = lower value 0.955 | locus YBR021W, strain FUR4, stronger effect = lower value 0.993 | locus YBR023C, strain chs3, stronger effect = lower value 0.994 | locus YBR171W, strain sec66, stronger effect = lower value 0.997 | locus YBR229C, strain ROT2, stronger effect = lower value 1.01 | locus YBR231C, strain swc5, stronger effect = lower value 1.03 | locus YBR279W, strain paf1, stronger effect = lower value 0.993 | locus YCL011C, strain gbp2, stronger effect = lower value 0.98 | locus YCL016C, strain dcc1, stronger effect = lower value 0.978 | locus YCL029C, strain bik1, stronger effect = lower value 1.03 | locus YCL061C, strain MRC1, stronger effect = lower value 1 | locus YCL069W, strain vba3, stronger effect = lower value 0.991 | locus YCR088W, strain abp1, stronger effect = lower value 1 | locus YDL005C, strain med2, stronger effect = lower value 0.982 | locus YDL035C, strain GPR1, stronger effect = lower value 1.02 | locus YDL040C, strain nat1, stronger effect = lower value 0.996 | locus YDL074C, strain BRE1, stronger effect = lower value 1.02 | locus YDL101C, strain DUN1, stronger effect = lower value 1.02 | locus YDL134C, strain PPH21, stronger effect = lower value 1.01 | locus YDL185W, strain tfp1, stronger effect = lower value 1.02 | locus YDL192W, strain arf1, stronger effect = lower value 1.02 | locus YDR001C, strain nth1, stronger effect = lower value 0.97 | locus YDR069C, strain doa4, stronger effect = lower value 0.969 | locus YDR101C, strain arx1, stronger effect = lower value 1.04 | locus YDR137W, strain rgp1, stronger effect = lower value 0.982 | locus YDR159W, strain sac3, stronger effect = lower value 1.05 | locus YDR162C, strain NBP2, stronger effect = lower value 1.04 | locus YDR195W, strain ref2 0.973 | locus YDR297W, strain sur2, stronger effect = lower value 0.994 | locus YDR318W, strain mcm21, stronger effect = lower value 1.01 | locus YDR334W, strain swr1, stronger effect = lower value 0.983 | locus YDR335W, strain msn5, stronger effect = lower value 0.986 | locus YDR388W, stronger effect = lower value 1.02 | locus YDR392W, strain spt3, stronger effect = lower value 0.91 | locus YDR502C, strain sam2, stronger effect = lower value 1.03 | locus YEL003W, strain gim4, stronger effect = lower value 0.999 | locus YEL037C, strain rad23, stronger effect = lower value 0.983 | locus YEL061C, strain CIN8 (second series), stronger effect = lower value 0.99 | locus YEL061C, strain CIN8, stronger effect = lower value 1.01 | locus YER015W, strain faa2, stronger effect = lower value 0.997 | locus YER016W, strain bim1, stronger effect = lower value 0.991 | locus YER110C, stronger effect = lower value 1.03 | locus YER111C, strain swi4, stronger effect = lower value 0.994 | locus YER155C, strain BEM2 (second series), stronger effect = lower value 1.03 | locus YER155C, strain BEM2, stronger effect = lower value 0.983 | locus YER167W, strain BCK2, stronger effect = lower value 1.01 | locus YFR010W, strain ubp6, stronger effect = lower value 0.986 | locus YGL078C, strain dbp3, stronger effect = lower value 1.02 | locus YGL086W, strain mad1, stronger effect = lower value 1 | locus YGL167C, strain pmr1, stronger effect = lower value 0.969 | locus YGL173C, strain kem1, stronger effect = lower value 0.999 | locus YGL227W, strain vid30, stronger effect = lower value 0.997 | locus YGL240W, strain doc1, stronger effect = lower value 1 | locus YGL248W, strain PDE1, stronger effect = lower value 1.02 | locus YGL253W, strain hxk2, stronger effect = lower value 1.02 | locus YGR078C, strain PAC10, stronger effect = lower value 1.02 | locus YGR135W, strain pre9, stronger effect = lower value 1.01 | locus YGR252W, strain gcn5, stronger effect = lower value 0.999 | locus YHR013C, strain ard1, stronger effect = lower value 0.969 | locus YHR027C, strain rpn1, stronger effect = lower value 0.991 | locus YHR030C, strain SLT2, stronger effect = lower value 1 and 1.03 | locus YHR079C, strain IRE1 (second series), stronger effect = lower value 1.02 | locus YHR079C, strain IRE1, stronger effect = lower value 1.03 | locus YHR094C, strain hxt1, stronger effect = lower value 1.02 | locus YHR129C, strain ARP1, stronger effect = lower value 1.01 | locus YHR142W, strain chs7, stronger effect = lower value 0.983 | locus YHR200W, strain rpn10, stronger effect = lower value 1.02 | locus YIL066C, strain RNR3, stronger effect = lower value 1.02 | locus YIL073C, strain SPO22, stronger effect = lower value 1.09 | locus YIL125W, strain kgd1, stronger effect = lower value 1.01 | locus YIR030C, strain dcg1, stronger effect = lower value 1.02 | locus YJL092W, strain hpr5, stronger effect = lower value 0.986 | locus YJL095W, strain BCK1 (second series), stronger effect = lower value 0.993 | locus YJL095W, strain BCK1, stronger effect = lower value 1.03 and 1.06 | locus YJL115W, strain asf1, stronger effect = lower value 0.965 | locus YJL129C, strain trk1, stronger effect = lower value 1.02 | locus YJL134W, strain LCB3, stronger effect = lower value 1.01 | locus YJL154C, strain vps35, stronger effect = lower value 0.987 | locus YJL164C, strain tpk1, stronger effect = lower value 0.96 | locus YJL166W, strain qcr8, stronger effect = lower value 0.988 | locus YJL168C, strain set2, stronger effect = lower value 1.01 | locus YJL187C, strain SWE1 (second series), stronger effect = lower value 1.03 | locus YJR043C, strain POL32, stronger effect = lower value 1.02
